Data: the supplement of paper PMC6555819

Legend:
Experiment in all cases: PBM binding z-score (relative to random genomic background probes); higher = stronger binding; sequences stand for … in GC…GCGATTGACAGCGTAGAATGAAGG
[1] = system: FXR:RXRa (NR concentration 270 nM, RXRa partner concentration 90 nM)
Procedure, shortened: (§1)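 Ligand-free nuclear receptor dimers were bound for 1 h to custom Agilent 4×180K protein-binding microarrays. Detection used antibodies against each partner (one per run). Binding z-scores rest on regression-normalized fluorescence, with random background probes as the reference.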

[2] = system: LXRa:RXRa (NR concentration 270 nM, RXRa partner concentration 90 nM)
Procedure, shortened: as §1

[3] = system: LXRa homodimer (NR concentration 270 nM)
Procedure, shortened: as §1

[4] = system: LXRb:RXRa (NR concentration 270 nM, RXRa partner concentration 90 nM)
Procedure, shortened: as §1

[5] = system: LXRb homodimer (NR concentration 270 nM)
Procedure, shortened: as §1

[6] = system: PPARa:RXRa (NR concentration 270 nM, RXRa partner concentration 90 nM)
Procedure, shortened: as §1

[7] = system: PPARg:RXRa (NR concentration 180 nM, RXRa partner concentration 90 nM)
Procedure, shortened: as §1

[8] = system: PPARg:RXRa 270nM:90nM, anti-RXR (NR concentration 270 nM, RXRa partner concentration 90 nM)
Procedure, shortened: as §1

[9] = system: PPARg:RXRa 30nM:10nM, anti-RXR (NR concentration 30 nM, RXRa partner concentration 10 nM)
Procedure, shortened: as §1

[10] = system: PPARg:RXRa 90nM:30nM, anti-RXR (NR concentration 90 nM, RXRa partner concentration 30 nM)
Procedure, shortened: as §1

[11] = system: PPARg:RXRa DBDmut IVT, anti-RXR (DBD mutation: RXRa K156A/R161A, NR concentration 270 nM, RXRa partner concentration 90 nM)
Procedure, shortened: as §1

[12] = system: PPARg:RXRa IVT, anti-PPARg (NR concentration 270 nM, RXRa partner concentration 90 nM)
Procedure, shortened: as §1

[13] = system: PPARg DBDmut:RXRa IVT, anti-PPARg (DBD mutation: PPARg1 K132A/R137A, NR concentration 270 nM, RXRa partner concentration 90 nM)
Procedure, shortened: as §1

[14] = system: PPARg DBDmut IVT, anti-PPARg (DBD mutation: PPARg1 K132A/R137A, NR concentration 270 nM)
Procedure, shortened: as §1

[15] = system: PPARg homodimer (NR concentration 180 nM)
Procedure, shortened: as §1

[16] = system: PXR:RXRa (NR concentration 270 nM, RXRa partner concentration 90 nM)
Procedure, shortened: as §1

[17] = system: PXR homodimer (NR concentration 270 nM)
Procedure, shortened: as §1

[18] = system: RARa:RXR (NR concentration 270 nM, RXRa partner concentration 90 nM)
Procedure, shortened: as §1

[19] = system: RARa homodimer (NR concentration 270 nM)
Procedure, shortened: as §1

[20] = system: RARb:RXRa (NR concentration 270 nM, RXRa partner concentration 90 nM)
Procedure, shortened: as §1

Row | Sequence | PBM binding z-score [1] | PBM binding z-score [2] | PBM binding z-score [3] | PBM binding z-score [4] | PBM binding z-score [5] | PBM binding z-score [6] | PBM binding z-score [7] | PBM binding z-score [8] | PBM binding z-score [9] | PBM binding z-score [10] | PBM binding z-score [11] | PBM binding z-score [12] | PBM binding z-score [13] | PBM binding z-score [14] | PBM binding z-score [15] | PBM binding z-score [16] | PBM binding z-score [17] | PBM binding z-score [18] | PBM binding z-score [19] | PBM binding z-score [20]
1 | ATCGAAAGGTCGTGAGGGGAGTATACAGAAAGGC | 5.36 | 4.07 | 0.475 | 3.55 | 1.22 | 5.08 | 3.7 | 4.21 | 1.39 | 3.1 | 0.526 | 2.01 | 1.57 | 0.649 | 2.22 | 2.99 | 0.725 | 3.78 | 0.753 | 4.03
2 | CAAACTAGGTCAATGTCAAAGTCGGTTTGTGCCA | 3.38 | 2.45 | 0.407 | 1.97 | 0.714 | 4.9 | 7.78 | 6.44 | 4.27 | 6.04 | 8.51 | 8.59 | 5.32 | 4.74 | 2.82 | 1.39 | -0.00687 | 2.11 | 0.756 | 3.86
3 | ATCTCTGGGTAAGACTCAGTTCAGTGAAGAACGC | 0.0881 | 0.209 | 0.369 | 0.319 | 0.684 | 0.1 | 0.0592 | 0.276 | 0.108 | 0.0741 | 1.16 | 1.22 | 0.795 | 0.645 | 0.772 | 1.16 | 1.54 | 0.0495 | 0.661 | 0.293
4 | AGTCAATGTTCACTAGGTAACGTAAGATTCAGCT | -0.318 | -0.205 | -0.143 | -0.121 | -0.147 | 0.363 | 0.656 | 0.368 | 0.15 | 0.302 | 1.92 | 2.92 | 1.08 | 0.776 | 0.288 | -0.0899 | -0.202 | -0.181 | -0.0197 | 0.143
5 | AGAATGAGGTTATACGTAGACCAGGGAAGAAAGT | 2.15 | 1.62 | -0.0461 | 1.41 | -0.0466 | 3.11 | 1.74 | 1.98 | 0.485 | 1.29 | 4.22 | 2.41 | 0.544 | 0.658 | 0.197 | 0.906 | 0.447 | 1.48 | 0.232 | 1.43
6 | ACAGACATGTGAGTGAAGGTAACTCAGCTGGACG | -0.28 | -0.449 | -0.659 | -0.669 | -0.436 | -0.3 | 0.817 | -0.286 | -0.111 | 0.163 | -0.459 | -0.467 | -0.0972 | -0.0853 | -0.419 | -0.554 | -0.383 | -0.531 | -0.221 | -0.157
7 | ACTGGTTGGTCAGCTGAGGTCACACACAATTCGG | 3.86 | 3.31 | 2.58 | 3.6 | 0.876 | 3.6 | 1.53 | 2.1 | 0.448 | 1.43 | 0.671 | 2.22 | 1.22 | 0.402 | 3.12 | 5.37 | 2.47 | 4.61 | 1.92 | 3.73
8 | CAAACTAGGTCAAGAGGTCAAATTCCGCTTCCCG | 7.41 | 6.59 | 7.45 | 6.01 | 2.95 | 6.83 | 9.67 | 8.42 | 7.02 | 8.9 | 7.98 | 8.45 | 2.67 | 2.22 | 6.39 | 6.47 | 2.4 | 7.61 | 2.96 | 5.63
9 | CAGCCTAGGTCAGGGCCCGTATAGGAGGAACGTT | 1.56 | 0.731 | -0.61 | 0.395 | -1.32 | 1.72 | 0.643 | 0.734 | -0.158 | 0.0498 | 1.27 | 1.55 | -1.13 | -1.09 | 0.811 | -0.134 | -0.829 | 0.752 | -0.25 | 3.23
10 | TCGGGTAGGTTACCAATGGGGCATTCAGCTTTCT | 0.661 | 1.91 | 0.192 | 1.61 | 0.113 | 1.22 | 0.0871 | 1.31 | 1.96 | 1.63 | 1.78 | 1.82 | 0.338 | -0.222 | 0.725 | 0.647 | -0.198 | 0.735 | 0.0772 | 1.41
11 | TGAATGAGGTTATAAGATCATGGAACGTTGCAAA | 1.6 | 1.52 | -0.175 | 1.37 | 0.0257 | 3.04 | 1.65 | 2.41 | 1.02 | 1.78 | 1.37 | 2 | 1.44 | 0.209 | -0.119 | 1.1 | -0.359 | 1.96 | -0.439 | 1.13
12 | TTAGCAAGGTGAAAGGTCGTTGATGCACGCCTTG | 3.42 | 2.78 | -0.037 | 2.47 | -0.713 | 5.24 | 8.3 | 7.95 | 8.33 | 9.55 | 2.15 | 4.63 | 0.373 | -0.113 | 1.42 | 3.85 | 0.158 | 5.72 | -0.524 | 2.98
13 | GCTTGTAGAGCAAGGTTAAGAAAGACTAAGCTAA | -0.0313 | 0.442 | -0.567 | 0.174 | -1.28 | 1.5 | 1.41 | 2.77 | 0.817 | 2.03 | 2.64 | 1.72 | -0.693 | -0.41 | -0.216 | 0.206 | -0.546 | 0.613 | -0.213 | 0.514
14 | ATATGTAGGCTATCGGGTCATTCAGTTTGCGCAT | 1.71 | 1.58 | 0.22 | 1.95 | 0.313 | 3.69 | 4.12 | 3.83 | 1.92 | 3.21 | 5.77 | 5.5 | 1.43 | 1.46 | 1.08 | 2.87 | 6.85 | 2.54 | 0.357 | 1.72
15 | TGAATGAGGTTAAAGATCAGTGAACGTGGCGTCG | 3.15 | 2.41 | -0.442 | 1.55 | -0.0397 | 4.69 | 5.57 | 6.1 | 4.77 | 6.78 | 2.37 | 3.44 | 0.722 | 0.242 | 1.24 | 2.01 | 0.152 | 3.08 | -0.0565 | 2.09
